Assay results reported in PubChem BioAssay (NCATS).
Unmarked numbers belong to inactive results. Results filed as inconclusive are left out. A call without a number means that no potency is given here. Active and inactive are the calls of the source. Unless noted, calls follow the shape of the dose curve; as a rule, active = well fitted curve in the direction sought with a large enough effect; inconclusive = small, poorly fitted or top-dose-only effect, or another doubt; inactive = no such curve, though single readings can be large; an effect the other way counts as inactive or inconclusive.

How the values were obtained:
[1] = AP1 Signaling Pathway (AID 357; active = well fitted curve in either direction with a large enough effect, not every such curve was filed as active;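 also: ME-180 reporter cells stimulated with EGF at its EC50 level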); conditions: ME-180 AP-1-bla reporter, EGF-induced, beta-lactamase ratio, 5 h; at 7.69 µM (top of the series) unless noted
Outline: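 AP-1-bla ME-180 cells, Opti-MEM + 0.5% dialyzed FBS, plated overnight 37 °C. Cpd titration + EC50 EGF, 5 h 37 °C. CCF4 2.5 h RT; ex 405, em 460/530 ratio → %activity, AC50.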

[2] = target: Cytochrome P450 1A2 (Homo sapiens) (UniProt P05177); test: p450-cyp1a2 (AID 410; calls by dose curve; also: potency is read from the fitted curve at half-maximal effect)
Outline: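 20nM CYP1A2 with 100uM Luciferin-ME (at Km) in 100mM KPO4; compound preincubated 10 min, NADPH regeneration added, 60 min at room temperature. Luciferin quantified by luminescence after detection reagent; normalized to 57 uM furafylline.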

[3] = NFAT Signaling Pathway (AID 444; active = well fitted curve in either direction with a large enough effect, not every such curve was filed as active;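 also: carbachol stimulus at about its EC50 of 1 µM final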); conditions: Jurkat NFAT-bla M1, carbachol, beta-lactamase ratio, 5 h; at 7.69 µM (top of the series) unless noted
Outline: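 Jurkat cells with NFAT-driven β-lactamase reporter and co-expressed M1 receptor, stimulated with carbachol (final 1 uM, ~EC50), compound titration, 5 h at 37 °C. CCF4 loaded 1 h at RT; 460/530 nm ratio gave %activity and AC50.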

[4] = Stat Signaling Pathway (AID 446; active = well fitted curve in either direction with a large enough effect, not every such curve was filed as active;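 also: ME-180 cervical cancer cells given 40 pM IL-6 alongside compound; SIE-controlled beta-lactamase reporter measured as 460/530 nm FRET emission ratio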); conditions: ME-180 SIE beta-lactamase reporter, IL-6 stimulated, 5 h; at 7.69 µM (top of the series) unless noted
Outline: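 Screening format detects activators and inhibitors alike: ME-180 SIE-bla cells stimulated at 40 pM IL-6 for 5 hrs with compound, then dual-emission beta-lactamase read at 405 nm excitation.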

[5] = target: Glucocorticoid receptor (Homo sapiens) (UniProt P04150); test: GR-GFP Redistribution (AID 450;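 active = compounds whose dose series gives a full or clear partial fitted curve of increased nuclear translocation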; also: potency is read from the fitted curve at half-maximal effect); conditions: U2OS GR-GFP nuclear translocation, laser cytometry, 2 h
[6] = target: Glucocorticoid receptor (Homo sapiens) (UniProt P04150); test: GR-EFC Redistribution (AID 451; calls by dose curve; also: potency is read from the fitted curve at half-maximal effect); conditions: CHO-K1 GR-EFC translocation, beta-gal luminescence, 2 h
Outline: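 CHO-K1 cells expressing nuclear EA and GR-ED fragments of b-gal; compounds titrated up to 46 uM final, 2 h at 37 C. GR nuclear translocation read as complemented b-gal luminescence after 1 h RT detection.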

[7] = target: Mitogen-activated protein kinase 10 (Mus musculus) (UniProt Q61831); test: JNK3 AlphaScreen Assay (AID 530; active = well fitted curve in either direction with a large enough effect, not every such curve was filed as active;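 also: kinase came from lysate of stimulated human HepG2 cells; signal reports phosphorylation of biotinylated GST-cJun 1-79 at Ser73 with 10 µM ATP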)
Outline: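 Pre-activated (IL-1β/TNFα) JNK3 in HepG2 lysates phosphorylates biotin-GST-cJun(1-79), 10 uM ATP; anti-phospho-cJun(Ser73) AlphaScreen read at room temperature, pH 7.6 Tris buffer. Compounds pre-incubated 15 min as titrations.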

[8] = target: 3',5'-cyclic-AMP phosphodiesterase 4B (Homo sapiens) (UniProt Q07343); test: qHTS Assay for Inhibitors of PDE-IV (AID 607; active = well fitted activation curve with a large enough effect in the main read-out, with a control signal flat, not every such curve was filed as active)
Outline: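 The readout is membrane depolarisation from a cAMP-sensing CNG channel, detected with a potential dye at ex 535/em 590. Cells were HEK293-derived (endogenous PDE-IV) at 1000 cells/well, titrated up to 22.9 uM final.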

[9] = target: Cytochrome P450 2C9 (Homo sapiens) (UniProt P11712); test: qHTS Assay for Inhibitors and Substrates of Cytochrome P450 2C9 (AID 883); also: nearly all actives have a fitted effect of over 60% in size; also: potency is read from the fitted curve at half-maximal effect
Outline: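 Human CYP2C9 (10nM) with Luciferin-H at 100uM (its KM) in 25mM KPO4; compound preincubated 10 min at 37C, then NADPH regeneration for 60 min at 37C. Luciferin read by luminescence after detection reagent; normalized to 57uM sulphaphenazole as full inhibition.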

[10] = target: Cytochrome P450 3A4 (Homo sapiens) (UniProt P08684); test: qHTS Assay for Activators of Cytochrome P450 3A4 (AID 885); also: nearly all actives have a fitted effect of over 65% in size
Outline: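 Steps: enzyme/substrate mix dispensed; compound added, 10 min RT; NADPH regeneration solution added, 60 min RT; luciferin detection buffer stops reaction; 20 min later luminescence measured.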

[11] = target: Muscarinic acetylcholine receptor M1 (Rattus norvegicus) (UniProt P08482); test: qHTS Assay for Antagonists of Acetylcholine Muscarinic M1 Receptor: Measurement of IP-One Response (AID 944); also: nearly all actives have a fitted effect of over 75% in size
Outline: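 CHO cells stably expressing rat M1, pretreated 10 min with compound, then stimulated 30 min with carbachol at EC80 (200 nM) in LiCl-containing buffer pH 7.4; IP1 accumulation read by HTRF competition (665/620 nm).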

[12] = target: Pyruvate kinase (Leishmania mexicana) (UniProt Q27686); test: qHTS Validation Assay for Inhibitors of Leishmania Mexicana Pyruvate Kinase (AID 945)
Outline: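 Mutant LmPYK (E451W), 0.2 nM, plus 0.5 mM PEP and 0.1 mM ADP in 50 mM imidazole pH 7.2 containing 0.01% Tween 20 and 0.05% BSA. Incubated 1 h at room temperature; luminescence via PKLight, normalized to DMSO.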

[13] = target: Pyruvate kinase PKM (Homo sapiens) (UniProt P14618); test: qHTS Assay for Activators of Human Muscle Pyruvate Kinase (AID 954; active = well fitted curve in the direction sought with a large enough effect, not every such curve was filed as active)
Outline: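 Reaction: 0.1 nM purified PKM2 with 0.5 mM phosphoenolpyruvate and 0.1 mM ADP, room temperature, 1 h. Readout: luciferase-based ATP luminescence after stop reagent. Activators judged against a 0.3 nM enzyme column.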

[14] = target: Alpha-galactosidase A (Homo sapiens) (UniProt P06280); test: Counterscreen for Glucocerebrosidase Inhibitors: qHTS Assay for Human alpha-Galactosidase at pH 4.5 (AID 992)
Outline: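 Concentration-response curves (0.7 nM to 77 uM final) were modeled with the Hill equation to give AC50. Reactions: 2 nM enzyme, 80 uM fluorogenic alpha-galactoside, pH 4.5 citric acid buffer, 20 min, room temperature.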

[15] = target: Lysosomal acid glucosylceramidase (Homo sapiens) (UniProt P04062); test: Glucocerebrosidase-p2 (AID 348; in the data active = potency below about 10 µM; also: potency is read from the fitted curve at half-maximal effect); conditions: purified GBA, blue fluorogenic substrate, 40 min
Outline: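 Compounds titrated from 0.6 nM upwards against 0.2 nM enzyme in pH 5.9 citric acid/KH2PO4, taurocholate, tween-20; blue fluorogenic substrate 80 uM, 40 min room temperature, stopped and read Ex 365/Em 440 for AC50.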

[16] = target: Muscarinic acetylcholine receptor M1 (Rattus norvegicus) (UniProt P08482); test: qHTS Assay for Antagonists of Acetylcholine Muscarinic M1 Receptor: Kinetic Measurement of Intracellular Calcium Response (AID 943); also: nearly all actives have a fitted effect of over 75% in size
Outline: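 CHO cells expressing rat M1 receptor, Fluo-4 loaded, preincubated 10 min with compound, then stimulated with EC80 carbachol (100 nM final). Kinetic calcium fluorescence over 4 min; response taken as peak over basal signal.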

[17] = target: Cytochrome P450 2D6 (Homo sapiens) (UniProt P10635); test: qHTS Assay for Inhibitors and Substrates of Cytochrome P450 2D6 (AID 891); also: nearly all actives have a fitted effect of over 60% in size; also: potency is read from the fitted curve at half-maximal effect;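 as to activity change, negative = inhibition: luciferin methyl ether substrate demethylated by CYP2D6 with NADPH regeneration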
Outline: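 Human CYP2D6 (5 nM) with 30 uM Luciferin-ME EGE (at Km) in 100 mM KPO4, compound preincubated 10 min, then NADPH regeneration system for 60 min at room temperature. Luciferin read by luminescence; normalized to 1.43 uM quinidine.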

[18] = target: Cytochrome P450 2C19 (Homo sapiens) (UniProt P33261); test: qHTS Assay for Inhibitors and Substrates of Cytochrome P450 2C19 (AID 899); also: nearly all actives have a fitted effect of over 60% in size
Outline: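 5 nM human CYP2C19 with 10uM Luciferin-H EGE (at KM) in 50mM KPO4, compound preincubated 10 min at 37C, then NADPH regeneration for 60 min at 37C. Luciferin read by luminescence after detection reagent; normalized to 57uM ketoconazole as full inhibition.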

[19] = qHTS Assay for Identification of Small Molecule Antagonists for NFkB Signaling Pathway (AID 895; active = well fitted inhibition curve with a large enough effect in the signal ratio, with a control signal flat, not every such curve was filed as active; the % refers to the signal ratio)
Outline: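 ME-180 NFkB-bla cells (beta-lactamase under NFkB response element), plated overnight, treated with compound then 10 pM TNF alpha (about EC50) for 5 hrs at 37 C. LiveBLAzer FRET read at 460/530 nm emission, 405 nm excitation.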

Pyruvate kinase PKM (Homo sapiens), sequence (P14618 whole entry, looked up): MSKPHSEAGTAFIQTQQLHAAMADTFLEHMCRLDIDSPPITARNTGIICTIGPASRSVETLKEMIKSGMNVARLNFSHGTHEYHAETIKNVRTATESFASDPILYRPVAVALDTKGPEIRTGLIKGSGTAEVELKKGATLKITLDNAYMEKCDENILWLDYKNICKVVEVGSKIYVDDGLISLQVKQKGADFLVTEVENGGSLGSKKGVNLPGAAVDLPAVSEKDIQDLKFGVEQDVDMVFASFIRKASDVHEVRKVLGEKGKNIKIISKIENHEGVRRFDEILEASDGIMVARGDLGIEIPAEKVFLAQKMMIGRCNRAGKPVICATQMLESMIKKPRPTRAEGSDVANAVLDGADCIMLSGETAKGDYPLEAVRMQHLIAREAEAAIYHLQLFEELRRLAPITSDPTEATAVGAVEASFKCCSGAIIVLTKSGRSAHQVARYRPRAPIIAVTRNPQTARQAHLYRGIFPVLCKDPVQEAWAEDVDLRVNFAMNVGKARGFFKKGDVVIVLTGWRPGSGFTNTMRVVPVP
Cytochrome P450 2C9 (Homo sapiens), sequence (P11712 whole entry, looked up): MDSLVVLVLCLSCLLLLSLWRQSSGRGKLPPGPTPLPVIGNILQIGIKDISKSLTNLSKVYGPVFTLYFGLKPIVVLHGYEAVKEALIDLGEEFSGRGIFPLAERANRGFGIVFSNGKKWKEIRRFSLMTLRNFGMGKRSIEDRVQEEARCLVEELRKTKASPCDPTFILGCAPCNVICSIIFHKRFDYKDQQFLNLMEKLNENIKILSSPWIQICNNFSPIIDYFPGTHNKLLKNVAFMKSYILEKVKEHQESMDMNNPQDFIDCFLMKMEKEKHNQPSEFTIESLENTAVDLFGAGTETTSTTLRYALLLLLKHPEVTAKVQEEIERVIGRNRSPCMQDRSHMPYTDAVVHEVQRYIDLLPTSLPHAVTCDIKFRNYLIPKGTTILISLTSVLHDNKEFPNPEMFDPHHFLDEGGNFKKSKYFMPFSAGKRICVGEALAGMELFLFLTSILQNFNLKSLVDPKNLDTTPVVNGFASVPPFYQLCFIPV
Cytochrome P450 2C19 (Homo sapiens), sequence (P33261 whole entry, looked up): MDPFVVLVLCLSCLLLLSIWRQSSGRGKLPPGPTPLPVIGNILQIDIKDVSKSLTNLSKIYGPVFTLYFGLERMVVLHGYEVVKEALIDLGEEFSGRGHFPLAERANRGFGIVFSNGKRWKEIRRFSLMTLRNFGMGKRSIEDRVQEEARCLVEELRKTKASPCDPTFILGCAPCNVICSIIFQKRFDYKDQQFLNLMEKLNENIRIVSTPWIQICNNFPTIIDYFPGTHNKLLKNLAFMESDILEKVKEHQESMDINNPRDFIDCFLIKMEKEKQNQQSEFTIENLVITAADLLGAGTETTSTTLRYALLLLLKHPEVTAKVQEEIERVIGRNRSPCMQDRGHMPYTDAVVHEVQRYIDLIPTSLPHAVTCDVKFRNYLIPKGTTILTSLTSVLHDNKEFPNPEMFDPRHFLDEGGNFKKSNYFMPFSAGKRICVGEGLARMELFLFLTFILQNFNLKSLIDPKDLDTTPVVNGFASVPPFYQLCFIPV
Cytochrome P450 3A4 (Homo sapiens), sequence (P08684 whole entry, looked up): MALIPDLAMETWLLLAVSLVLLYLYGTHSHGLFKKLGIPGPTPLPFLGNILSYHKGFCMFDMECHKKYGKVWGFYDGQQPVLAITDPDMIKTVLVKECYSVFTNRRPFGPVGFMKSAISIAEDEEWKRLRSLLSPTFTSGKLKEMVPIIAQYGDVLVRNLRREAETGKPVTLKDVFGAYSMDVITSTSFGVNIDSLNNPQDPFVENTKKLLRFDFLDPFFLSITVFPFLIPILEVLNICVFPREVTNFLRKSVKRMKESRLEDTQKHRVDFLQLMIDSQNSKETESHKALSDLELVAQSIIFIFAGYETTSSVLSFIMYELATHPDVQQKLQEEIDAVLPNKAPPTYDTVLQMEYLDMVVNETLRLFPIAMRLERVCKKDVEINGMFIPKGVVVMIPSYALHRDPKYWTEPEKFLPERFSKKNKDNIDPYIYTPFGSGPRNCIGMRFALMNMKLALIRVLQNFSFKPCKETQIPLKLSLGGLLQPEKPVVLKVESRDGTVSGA
3',5'-cyclic-AMP phosphodiesterase 4B (Homo sapiens), sequence (Q07343 whole entry, looked up): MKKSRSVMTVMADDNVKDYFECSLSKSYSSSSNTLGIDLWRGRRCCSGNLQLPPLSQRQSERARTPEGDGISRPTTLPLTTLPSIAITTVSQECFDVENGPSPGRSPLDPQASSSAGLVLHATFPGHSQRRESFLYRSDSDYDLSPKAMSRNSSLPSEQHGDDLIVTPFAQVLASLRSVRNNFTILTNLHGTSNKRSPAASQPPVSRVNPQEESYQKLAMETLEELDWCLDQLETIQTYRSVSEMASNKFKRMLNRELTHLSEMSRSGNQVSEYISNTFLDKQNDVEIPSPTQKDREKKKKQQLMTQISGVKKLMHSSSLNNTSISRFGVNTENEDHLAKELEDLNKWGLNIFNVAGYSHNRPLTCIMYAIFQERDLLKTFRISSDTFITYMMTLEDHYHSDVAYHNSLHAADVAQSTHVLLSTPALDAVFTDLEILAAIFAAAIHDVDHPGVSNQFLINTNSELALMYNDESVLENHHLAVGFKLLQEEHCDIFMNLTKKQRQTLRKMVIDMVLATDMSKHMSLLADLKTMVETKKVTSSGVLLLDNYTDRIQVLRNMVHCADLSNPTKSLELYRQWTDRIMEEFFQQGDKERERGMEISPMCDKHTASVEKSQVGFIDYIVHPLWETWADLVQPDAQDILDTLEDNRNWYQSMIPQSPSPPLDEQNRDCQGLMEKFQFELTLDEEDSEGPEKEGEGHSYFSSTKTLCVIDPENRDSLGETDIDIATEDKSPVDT
Cytochrome P450 2D6 (Homo sapiens), sequence (P10635 whole entry, looked up): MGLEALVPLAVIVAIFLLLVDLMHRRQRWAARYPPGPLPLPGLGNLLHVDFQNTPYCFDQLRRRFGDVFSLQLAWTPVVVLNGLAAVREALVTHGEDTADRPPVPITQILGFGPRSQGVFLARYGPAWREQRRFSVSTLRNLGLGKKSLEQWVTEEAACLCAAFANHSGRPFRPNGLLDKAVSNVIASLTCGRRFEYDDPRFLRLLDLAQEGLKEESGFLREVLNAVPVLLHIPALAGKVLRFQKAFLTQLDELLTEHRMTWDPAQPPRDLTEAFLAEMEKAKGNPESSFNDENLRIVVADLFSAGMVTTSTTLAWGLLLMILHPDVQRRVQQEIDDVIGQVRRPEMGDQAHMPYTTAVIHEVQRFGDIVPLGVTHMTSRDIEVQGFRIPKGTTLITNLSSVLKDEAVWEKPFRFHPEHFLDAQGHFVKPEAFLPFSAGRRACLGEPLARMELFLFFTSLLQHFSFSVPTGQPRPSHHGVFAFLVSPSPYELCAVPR
Alpha-galactosidase A (Homo sapiens), sequence (P06280 whole entry, looked up): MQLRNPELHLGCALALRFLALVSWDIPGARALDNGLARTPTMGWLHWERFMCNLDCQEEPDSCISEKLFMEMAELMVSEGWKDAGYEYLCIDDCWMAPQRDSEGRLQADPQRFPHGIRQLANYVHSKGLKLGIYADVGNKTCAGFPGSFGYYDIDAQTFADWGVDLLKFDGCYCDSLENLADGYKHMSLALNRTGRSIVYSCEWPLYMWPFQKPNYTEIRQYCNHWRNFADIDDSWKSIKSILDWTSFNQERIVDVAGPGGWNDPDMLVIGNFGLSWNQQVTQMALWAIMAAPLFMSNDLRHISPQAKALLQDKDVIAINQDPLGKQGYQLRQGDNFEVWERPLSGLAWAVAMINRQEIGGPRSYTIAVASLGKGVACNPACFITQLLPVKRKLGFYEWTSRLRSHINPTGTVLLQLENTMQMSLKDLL
Glucocorticoid receptor (Homo sapiens), sequence (P04150 whole entry, looked up, the tested form may be a part): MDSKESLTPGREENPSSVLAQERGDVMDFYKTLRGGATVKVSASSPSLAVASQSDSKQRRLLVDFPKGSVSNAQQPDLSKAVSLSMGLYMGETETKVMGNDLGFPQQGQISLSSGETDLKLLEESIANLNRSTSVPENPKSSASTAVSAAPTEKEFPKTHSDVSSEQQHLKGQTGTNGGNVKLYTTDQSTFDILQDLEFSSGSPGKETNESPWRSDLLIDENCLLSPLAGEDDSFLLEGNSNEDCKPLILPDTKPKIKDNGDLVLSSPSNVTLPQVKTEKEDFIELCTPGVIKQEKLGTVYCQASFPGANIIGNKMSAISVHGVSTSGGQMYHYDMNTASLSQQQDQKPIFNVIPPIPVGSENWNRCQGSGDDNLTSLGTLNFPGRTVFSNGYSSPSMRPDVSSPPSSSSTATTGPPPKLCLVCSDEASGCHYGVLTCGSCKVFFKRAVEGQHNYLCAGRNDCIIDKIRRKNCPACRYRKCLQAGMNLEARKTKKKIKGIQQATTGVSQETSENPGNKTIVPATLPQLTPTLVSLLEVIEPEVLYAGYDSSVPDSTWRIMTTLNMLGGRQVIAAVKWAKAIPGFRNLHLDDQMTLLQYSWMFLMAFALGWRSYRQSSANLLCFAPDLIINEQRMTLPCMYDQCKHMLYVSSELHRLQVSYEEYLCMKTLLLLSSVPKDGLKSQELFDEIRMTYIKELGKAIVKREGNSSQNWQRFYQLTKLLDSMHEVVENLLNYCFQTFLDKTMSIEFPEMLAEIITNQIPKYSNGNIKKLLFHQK
Pyruvate kinase (Leishmania mexicana), sequence (Q27686 2-499 E452W): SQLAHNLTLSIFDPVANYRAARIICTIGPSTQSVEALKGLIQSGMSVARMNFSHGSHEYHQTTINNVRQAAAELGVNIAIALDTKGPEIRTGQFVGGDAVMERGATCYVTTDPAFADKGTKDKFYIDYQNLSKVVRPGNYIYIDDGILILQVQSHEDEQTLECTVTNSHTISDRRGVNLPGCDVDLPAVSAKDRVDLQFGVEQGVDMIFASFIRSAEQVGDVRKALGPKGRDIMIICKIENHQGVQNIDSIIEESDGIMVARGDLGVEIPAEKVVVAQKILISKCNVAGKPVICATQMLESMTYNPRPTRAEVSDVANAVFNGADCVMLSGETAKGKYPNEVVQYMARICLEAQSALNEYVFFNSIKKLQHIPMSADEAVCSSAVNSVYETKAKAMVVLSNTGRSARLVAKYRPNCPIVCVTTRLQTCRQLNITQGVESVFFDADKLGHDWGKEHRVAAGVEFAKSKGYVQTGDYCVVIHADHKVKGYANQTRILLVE

Compound	activity change, negative = inhibition [1]	Potency [2]	activity change, negative = inhibition [3]	activity, negative = inhibition [4]	Potency [5] [µM]	Potency [6] [µM]	Potency [7]	outcome [8]	Potency [9]	Potency [10]	Potency [11]	outcome [12]	outcome [13]	outcome [14]	Potency [15] [µM]	activity change, negative = inhibition [7]	Potency [16]	Potency [17]	Potency [18]	Potency [19]
CC(=O)[C@@H]1CC[C@H]2[C@H]3CC[C@H]4C[C@@H](O)CC[C@]4(C)[C@@H]3CC[C@]12C	11.2% [at 38 µM]	10 µM (active)	-10.3% [at 38 µM]	-25.9% [at 38 µM]	> 46	> 46	inactive	inactive	2 µM (active)	inactive	inactive	inactive	inactive	inactive	–	–	–	–	–	–
CS(=O)(=O)O[C@H]1CN2CCC1CC2	–	inactive	-10.5%	-2.65%	> 46	> 9.22	–	inactive	–	–	–	–	–	–	> 11.4	2.61% [at 11.4 µM]	–	–	–	–
C=CCN1CC[C@]23c4c5ccc(O)c4O[C@@H]2/C(=N/NC(=O)c2ccccc2)CC[C@@]3(O)[C@H]1C5	-2.73% [at 38 µM]	inactive	-2.19% [at 38 µM]	-23.6% [at 38 µM]	> 46	–	inactive	inactive	–	inactive	inactive	inactive	inactive	inactive	–	–	inactive	–	–	–
N[C@H](Cn1oc(=O)[nH]c1=O)C(=O)O	0.495% [at 38 µM]	inactive	-2.78% [at 38 µM]	6.66% [at 38 µM]	> 46	> 46	inactive	inactive	inactive	–	–	–	–	–	–	–	–	inactive	inactive	–
COc1ccc2c3c1O[C@@H]1C(=O)CC[C@@]4(O)[C@@H](C2)N(CC2CC2)CC[C@]314	-5.48% [at 38 µM]	inactive	-9.4% [at 38 µM]	4.82% [at 38 µM]	> 46	> 46	inactive	inactive	–	inactive	inactive	inactive	inactive	inactive	–	–	–	5.01 µM (active)	–	inactive
N[C@H](Cn1cc(I)c(=O)[nH]c1=O)C(=O)O	10.7% [at 38 µM]	inactive	-6.62% [at 38 µM]	-6.5% [at 38 µM]	> 46	> 46	inactive	inactive	inactive	–	–	–	–	–	–	–	–	inactive	inactive	–
CC(=O)OCC1=C(C(=O)[O-])N2C(=O)[C@@H](NC(=O)CCC[C@@H](N)C(=O)[O-])[C@@H]2SC1.[Zn+2]	13.1% [at 38 µM]	inactive	1.01% [at 38 µM]	-13.9% [at 38 µM]	> 46	–	inactive	–	–	–	inactive	inactive	inactive	inactive	–	–	inactive	–	–	inactive
N[C@H](CCl)C(=O)O	0.76% [at 38 µM]	inactive	14.9% [at 38 µM]	-9.55% [at 38 µM]	> 46	> 46	inactive	inactive	–	–	–	inactive	inactive	inactive	–	–	inactive	–	–	–
C[Se]C[C@@H](N)C(=O)O	1.98% [at 38 µM]	inactive	5.06% [at 38 µM]	-28.4% [at 38 µM]	> 46	–	inactive	inactive	–	inactive	inactive	inactive	inactive	inactive	–	–	inactive	–	inactive	–
COc1ccc2c(c1)[C@]13CCCC[C@@H]1[C@H](C2)NCC3	15.6% [at 38 µM]	inactive	4.42% [at 38 µM]	-11.2% [at 38 µM]	> 46	> 46	inactive	inactive	–	inactive	inactive	inactive	inactive	inactive	–	–	–	6.31 µM (active)	–	–
Oc1ccc2c3c1O[C@@H]1c4[nH]c5c(c4C[C@@]4(O)[C@@H](C2)N(CC2CC2)CC[C@]314)C[C@]1(O)[C@@H]2Cc3ccc(O)c4c3[C@@]1(CCN2CC1CC1)[C@H]5O4	-1.65% [at 38 µM]	inactive	-8.04% [at 38 µM]	-12.2% [at 38 µM]	> 46	> 46	–	–	–	inactive	–	inactive	inactive	inactive	–	–	inactive	–	–	inactive
